Tests used:
Assay in all cases: DAPPL (digital affinity profiling via proximity ligation, sequencing); 10 mM Tris-HCl pH 7.5, 50 mM NaCl, 1 mM DTT, 4% glycerol, room temperature, 30 min; GST-TFs on glutathione beads, 16-mer random dsDNA library, 0.1% formaldehyde crosslink after washing; high values mean tight binding
Settings in all cases: protein: recombinant; tags: N-terminal GST; dsDNA, one strand shown
ERF = molecular target: T1, ERF (Homo sapiens, UniProt P50548 1-548)
T1 sequence: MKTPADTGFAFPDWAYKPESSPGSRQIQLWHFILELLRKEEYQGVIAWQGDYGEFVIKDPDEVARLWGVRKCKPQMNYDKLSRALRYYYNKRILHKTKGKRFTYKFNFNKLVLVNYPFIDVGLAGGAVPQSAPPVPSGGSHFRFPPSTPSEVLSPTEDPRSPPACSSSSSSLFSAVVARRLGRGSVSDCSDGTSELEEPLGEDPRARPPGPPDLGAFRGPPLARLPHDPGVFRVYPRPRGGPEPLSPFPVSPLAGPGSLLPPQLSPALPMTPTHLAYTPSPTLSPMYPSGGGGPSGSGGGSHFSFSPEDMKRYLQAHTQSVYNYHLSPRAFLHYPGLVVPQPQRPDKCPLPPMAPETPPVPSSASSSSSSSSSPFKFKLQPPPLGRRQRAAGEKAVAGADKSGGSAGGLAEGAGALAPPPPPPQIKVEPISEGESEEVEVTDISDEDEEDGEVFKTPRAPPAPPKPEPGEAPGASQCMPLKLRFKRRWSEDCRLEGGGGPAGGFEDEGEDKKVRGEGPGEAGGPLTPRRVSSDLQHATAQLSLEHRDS
Outline: (§1)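 In yeast, human transcription factors were expressed with a GST fusion, then pulled down on glutathione beads and given DNA barcodes. Pooled with a tag-only sample, they were exposed to 200 nmole of a 16-mer random double-stranded DNA library (Tris/NaCl/DTT/glycerol buffer, room temperature, 30 min), washed, crosslinked with 0.1% formaldehyde, proximity-ligated using BsaI/T4 ligase for 1 h at 37 °C, PCR-amplified and read on an Illumina NextSeq500. Each hexamer's frequency of reads for a factor, divided by the matching frequency for the tag-only sample, gives the binding signal.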

ETV3L = molecular target: T2, ETV3L (Homo sapiens, UniProt Q6ZN32 1-361)
T2 sequence: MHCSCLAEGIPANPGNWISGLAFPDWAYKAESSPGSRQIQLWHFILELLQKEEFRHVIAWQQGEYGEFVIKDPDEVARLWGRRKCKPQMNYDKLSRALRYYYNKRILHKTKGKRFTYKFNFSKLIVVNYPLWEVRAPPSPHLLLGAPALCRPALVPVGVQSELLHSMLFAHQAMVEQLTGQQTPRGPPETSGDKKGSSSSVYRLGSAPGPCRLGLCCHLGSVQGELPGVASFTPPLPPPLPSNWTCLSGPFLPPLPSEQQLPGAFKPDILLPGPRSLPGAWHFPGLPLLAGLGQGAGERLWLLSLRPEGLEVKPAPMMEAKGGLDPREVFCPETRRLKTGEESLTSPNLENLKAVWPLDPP
Outline: as §1

ETS2 = molecular target: T3, ETS2 (Homo sapiens, UniProt P15036 1-469)
T3 sequence: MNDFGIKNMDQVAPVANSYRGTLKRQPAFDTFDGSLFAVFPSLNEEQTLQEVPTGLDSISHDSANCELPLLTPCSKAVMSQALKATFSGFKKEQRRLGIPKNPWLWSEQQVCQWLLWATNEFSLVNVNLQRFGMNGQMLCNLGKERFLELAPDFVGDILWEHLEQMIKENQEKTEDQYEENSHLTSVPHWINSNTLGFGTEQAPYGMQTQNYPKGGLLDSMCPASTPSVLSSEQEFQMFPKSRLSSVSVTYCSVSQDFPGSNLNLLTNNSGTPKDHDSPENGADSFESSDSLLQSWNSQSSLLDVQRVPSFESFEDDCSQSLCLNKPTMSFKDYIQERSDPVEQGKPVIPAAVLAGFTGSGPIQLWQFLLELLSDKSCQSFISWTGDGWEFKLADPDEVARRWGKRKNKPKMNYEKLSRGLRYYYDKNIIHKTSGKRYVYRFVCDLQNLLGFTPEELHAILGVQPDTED
Outline: as §1

SPDEF = molecular target: T4, SPDEF (Homo sapiens, UniProt O95238 1-335)
T4 sequence: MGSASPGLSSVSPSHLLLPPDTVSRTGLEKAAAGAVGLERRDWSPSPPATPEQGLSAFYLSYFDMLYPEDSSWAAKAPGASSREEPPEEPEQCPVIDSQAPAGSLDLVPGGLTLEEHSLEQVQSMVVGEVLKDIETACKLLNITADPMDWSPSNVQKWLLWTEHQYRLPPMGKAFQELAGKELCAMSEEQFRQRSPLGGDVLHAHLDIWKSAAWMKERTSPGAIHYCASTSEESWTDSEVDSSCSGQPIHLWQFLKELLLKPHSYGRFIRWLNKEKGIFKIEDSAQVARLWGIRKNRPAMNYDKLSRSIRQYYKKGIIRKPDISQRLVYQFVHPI
Outline: as §1

ETV7 = molecular target: T5, ETV7 (Homo sapiens, UniProt Q9Y603 1-341)
T5 sequence: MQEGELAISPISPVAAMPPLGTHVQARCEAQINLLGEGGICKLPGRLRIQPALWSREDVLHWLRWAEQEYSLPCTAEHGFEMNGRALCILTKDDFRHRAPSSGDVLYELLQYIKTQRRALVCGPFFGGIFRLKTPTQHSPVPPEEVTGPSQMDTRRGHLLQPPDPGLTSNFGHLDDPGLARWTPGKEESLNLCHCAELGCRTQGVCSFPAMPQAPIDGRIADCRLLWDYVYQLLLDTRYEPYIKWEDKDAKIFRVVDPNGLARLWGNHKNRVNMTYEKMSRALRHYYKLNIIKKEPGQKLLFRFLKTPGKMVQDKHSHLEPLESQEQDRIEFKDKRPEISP
Outline: as §1

ELF5 = molecular target: T6, ELF5 (Homo sapiens, UniProt Q9UKW6-2 1-255)
T6 sequence: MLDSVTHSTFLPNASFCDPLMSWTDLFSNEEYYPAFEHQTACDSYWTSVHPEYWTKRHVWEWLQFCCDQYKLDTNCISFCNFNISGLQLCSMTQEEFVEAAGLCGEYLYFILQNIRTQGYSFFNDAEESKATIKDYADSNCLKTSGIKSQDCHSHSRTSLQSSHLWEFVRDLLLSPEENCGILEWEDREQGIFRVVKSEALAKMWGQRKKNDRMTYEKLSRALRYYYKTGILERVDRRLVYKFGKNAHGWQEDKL
Outline: as §1

ETV3 = molecular target: T7, ETV3 (Homo sapiens, UniProt P41162-2 1-143)
T7 sequence: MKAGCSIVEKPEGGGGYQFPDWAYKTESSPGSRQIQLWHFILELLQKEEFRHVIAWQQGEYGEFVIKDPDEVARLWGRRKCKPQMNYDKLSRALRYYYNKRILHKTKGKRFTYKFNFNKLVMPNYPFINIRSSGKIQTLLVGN
Outline: as §1

ETV6 = ETV6 (Homo sapiens, UniProt P41212 1-452)
Outline: as §1

Sequence of ETV6 (P41212 whole entry): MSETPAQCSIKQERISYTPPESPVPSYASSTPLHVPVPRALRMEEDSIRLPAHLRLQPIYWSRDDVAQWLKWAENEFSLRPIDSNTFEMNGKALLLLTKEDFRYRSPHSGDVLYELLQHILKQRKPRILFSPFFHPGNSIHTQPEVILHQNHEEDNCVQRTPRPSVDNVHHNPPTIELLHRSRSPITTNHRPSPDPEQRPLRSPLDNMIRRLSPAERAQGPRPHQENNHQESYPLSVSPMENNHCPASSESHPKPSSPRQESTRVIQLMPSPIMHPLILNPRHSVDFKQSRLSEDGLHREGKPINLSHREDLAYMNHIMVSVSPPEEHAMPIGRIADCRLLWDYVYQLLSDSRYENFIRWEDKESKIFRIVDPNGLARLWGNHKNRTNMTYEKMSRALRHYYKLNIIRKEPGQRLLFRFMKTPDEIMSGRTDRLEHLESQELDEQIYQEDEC

| Sequence | binding signal (ERF) | binding signal (ETV3L) | binding signal (ETS2) | binding signal (SPDEF) | binding signal (ETV7) | binding signal (ELF5) | binding signal (ETV3) | binding signal (ETV6) |
| --- | --- | --- | --- | --- | --- | --- | --- | --- |
| ACACTC | 1.06 fold enrichment (6-mer frequency, TF over GST control) | 1.08 fold enrichment (6-mer frequency, TF over GST control) | 1.14 fold enrichment (6-mer frequency, TF over GST control) | 1.02 fold enrichment (6-mer frequency, TF over GST control) | 1.07 fold enrichment (6-mer frequency, TF over GST control) | 1.05 fold enrichment (6-mer frequency, TF over GST control) | 1.16 fold enrichment (6-mer frequency, TF over GST control) | 1.11 fold enrichment (6-mer frequency, TF over GST control) |
| TTGCGC | 1.28 fold enrichment (6-mer frequency, TF over GST control) | 1.13 fold enrichment (6-mer frequency, TF over GST control) | 1.16 fold enrichment (6-mer frequency, TF over GST control) | 1.06 fold enrichment (6-mer frequency, TF over GST control) | 1.12 fold enrichment (6-mer frequency, TF over GST control) | 1.03 fold enrichment (6-mer frequency, TF over GST control) | 1.07 fold enrichment (6-mer frequency, TF over GST control) | 1.06 fold enrichment (6-mer frequency, TF over GST control) |
| TTGGGT | 1.27 fold enrichment (6-mer frequency, TF over GST control) | 1.1 fold enrichment (6-mer frequency, TF over GST control) | 1.03 fold enrichment (6-mer frequency, TF over GST control) | 1.04 fold enrichment (6-mer frequency, TF over GST control) | 1.08 fold enrichment (6-mer frequency, TF over GST control) | 1.08 fold enrichment (6-mer frequency, TF over GST control) | – | – |
| TCGCAC | 1.06 fold enrichment (6-mer frequency, TF over GST control) | 1.06 fold enrichment (6-mer frequency, TF over GST control) | 1.04 fold enrichment (6-mer frequency, TF over GST control) | 1.05 fold enrichment (6-mer frequency, TF over GST control) | 1.03 fold enrichment (6-mer frequency, TF over GST control) | 1.06 fold enrichment (6-mer frequency, TF over GST control) | 1.07 fold enrichment (6-mer frequency, TF over GST control) | – |
| CTCCCT | 1.72 fold enrichment (6-mer frequency, TF over GST control) | 1.54 fold enrichment (6-mer frequency, TF over GST control) | 1.57 fold enrichment (6-mer frequency, TF over GST control) | 1.53 fold enrichment (6-mer frequency, TF over GST control) | 1.52 fold enrichment (6-mer frequency, TF over GST control) | 1.41 fold enrichment (6-mer frequency, TF over GST control) | 1.55 fold enrichment (6-mer frequency, TF over GST control) | 1.37 fold enrichment (6-mer frequency, TF over GST control) |
| TGCTAC | 1.39 fold enrichment (6-mer frequency, TF over GST control) | 1.3 fold enrichment (6-mer frequency, TF over GST control) | 1.23 fold enrichment (6-mer frequency, TF over GST control) | 1.26 fold enrichment (6-mer frequency, TF over GST control) | 1.23 fold enrichment (6-mer frequency, TF over GST control) | 1.17 fold enrichment (6-mer frequency, TF over GST control) | 1.23 fold enrichment (6-mer frequency, TF over GST control) | 1.16 fold enrichment (6-mer frequency, TF over GST control) |
| ATAGCT | 1.2 fold enrichment (6-mer frequency, TF over GST control) | 1.13 fold enrichment (6-mer frequency, TF over GST control) | 1.1 fold enrichment (6-mer frequency, TF over GST control) | 1.07 fold enrichment (6-mer frequency, TF over GST control) | 1.31 fold enrichment (6-mer frequency, TF over GST control) | 1.07 fold enrichment (6-mer frequency, TF over GST control) | 1.12 fold enrichment (6-mer frequency, TF over GST control) | 1.13 fold enrichment (6-mer frequency, TF over GST control) |
| TTGATT | 1.31 fold enrichment (6-mer frequency, TF over GST control) | 1.25 fold enrichment (6-mer frequency, TF over GST control) | 1.22 fold enrichment (6-mer frequency, TF over GST control) | 1.15 fold enrichment (6-mer frequency, TF over GST control) | 1.28 fold enrichment (6-mer frequency, TF over GST control) | 1.16 fold enrichment (6-mer frequency, TF over GST control) | 1.3 fold enrichment (6-mer frequency, TF over GST control) | 1.18 fold enrichment (6-mer frequency, TF over GST control) |
| AAGCGC | 1.1 fold enrichment (6-mer frequency, TF over GST control) | 1.13 fold enrichment (6-mer frequency, TF over GST control) | 1.22 fold enrichment (6-mer frequency, TF over GST control) | 1.03 fold enrichment (6-mer frequency, TF over GST control) | 1.11 fold enrichment (6-mer frequency, TF over GST control) | 1.13 fold enrichment (6-mer frequency, TF over GST control) | 1.29 fold enrichment (6-mer frequency, TF over GST control) | 1.15 fold enrichment (6-mer frequency, TF over GST control) |

Source: article PMC7862700, “An all-to-all approach to the identification of sequence-specific readers for epigenetic DNA modifications on cytosine”
